# In the supplement of paper PMC3334620:
# In all, about 33,000 sequences were measured (“E-score (-0.5 to 0.5)”: median about -0.016, highest 2% from about 0.32 on). This excerpt belongs to a sample that is enriched for the highest values.
# Target: T1, Stp1 (UniProt B3LFK1)
# T1 sequence: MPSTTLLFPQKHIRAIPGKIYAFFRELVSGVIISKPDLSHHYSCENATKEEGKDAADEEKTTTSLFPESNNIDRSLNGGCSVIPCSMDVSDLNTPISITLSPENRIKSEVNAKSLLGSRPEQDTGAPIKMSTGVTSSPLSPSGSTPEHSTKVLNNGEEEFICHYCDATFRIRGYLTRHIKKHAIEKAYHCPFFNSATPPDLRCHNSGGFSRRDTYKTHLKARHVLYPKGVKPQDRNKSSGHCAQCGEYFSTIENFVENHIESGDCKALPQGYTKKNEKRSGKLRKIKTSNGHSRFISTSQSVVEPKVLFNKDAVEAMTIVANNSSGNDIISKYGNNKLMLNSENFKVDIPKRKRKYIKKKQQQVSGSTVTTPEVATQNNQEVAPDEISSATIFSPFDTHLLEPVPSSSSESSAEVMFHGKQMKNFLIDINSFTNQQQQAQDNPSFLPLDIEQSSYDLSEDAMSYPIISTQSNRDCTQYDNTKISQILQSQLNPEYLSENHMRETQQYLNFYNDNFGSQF
# Assay: PBM E-score (8-mer binding enrichment) (E-score (-0.5 to 0.5)); higher = stronger / more preferred TF binding
# Settings: protein concentration: 200 nM; construct: GST-full length
# Method in brief: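 Universal all-10-mer Agilent arrays, fresh or stripped once, were converted to double-stranded form by primer extension. GST-tagged yeast transcription factors from PURExpress in vitro transcription/translation, full-length or DNA-binding domain only, were applied at about 100-200 nM and detected with fluorescent anti-GST. After masliner normalisation, the Universal PBM Analysis Suite scored each ungapped eight-base word together with its reverse complement by E-score.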
row,Sequence,PBM E-score
1,TACTGCGA,-0.159
2,GGCACAAA,0.374
3,CGACGGAG,-0.147
4,ACGGTGCA,-0.00717
5,CGGGTGGA,-0.162
6,GGGGCAAC,-0.107
7,ATCGGCCG,0.15
8,GCGATGCA,-0.156
9,CGCCTTTC,0.354
10,CAGCATCA,0.0143
11,AACTTCAT,0.092
12,ACGGCCGC,0.406
13,CTCACAAA,0.109
14,CAGTGTCA,0.0177
15,CAACGCCA,0.0795
16,CCCGGCAA,0.0207
17,TGGCGAAA,0.088
18,TCCGTGAA,0.0172
19,AGCCCCTG,-0.353
20,CAGGCACC,-0.107
21,CACCTATG,-0.108
22,AATGCCGA,0.303
23,GGGCATAA,0.0801
24,AGGGGGCG,-0.0306
25,CGAGTCCG,0.128
26,ACTGCGCT,-0.19

row,Sequence,PBM E-score
1,ACTTTTTA,0.157
2,GAGATAGA,-0.0115
3,CACTCTGC,-0.129
4,TCGTGCAA,0.288
5,AACGGCAC,0.472
6,AGCCGAGG,0.142
7,CGACTCGA,-0.115
8,CTCAGTCC,-0.195
9,AGCGGGGG,-0.287
10,CATAAGGG,-0.0274
11,AAAGCCGA,-0.0141
12,CAGAGCTA,-0.171
13,ATTTTGAA,0.277
14,AACTGCCG,0.329
15,AAGACCGA,-0.107
16,AGGGCGCC,0.343
17,GTTCCATA,-0.164
18,TAACCACA,-0.022
19,AGGGCACG,0.302
20,AGGGCGAT,0.0677
21,ACCGCCCT,-0.14
22,CGGCGAGA,0.325
23,CGAACGGA,0.207
24,CGCGCGGC,0.483
25,CCCCGCCC,0.139
26,CGTAAGGC,0.358

row,Sequence,PBM E-score
1,GTGCTGCA,0.0505
2,CGGCGTTC,0.391
3,GCCGGCAA,0.106
4,CTAAGGGC,-0.224
5,GCTCAGAA,0.00512
6,CCGTTTAC,0.235
7,CCTTAACC,-0.221
8,CAGCCACA,0.161
9,AGTTGAGA,-0.0601
10,CAACGGTA,-0.266
11,GCCGCAGC,0.394
12,CGTTGCTC,0.0478
13,CGGCGACC,0.203
14,AGACACGA,-0.124
15,AGGCGCGG,0.355
16,CGGCCGGA,-0.15
17,ACGAGGGA,-0.0556
18,CCCGCGCG,0.328
19,CGGTTATC,-0.0601
20,ATCAGGGA,-0.201
21,ACTCGGCA,0.324
22,CGTGCCGC,0.475
23,GCTTTGTA,0.135
24,AAAGCCGT,0.386
25,AATGTGCC,0.323
26,GGAGCCAC,-0.246

row,Sequence,PBM E-score
1,GAAGCGCA,-0.0259
2,AACCAGTT,0.143
3,ATGCCGCC,0.386
4,CGCCGAAC,0.347
5,TACTGTGA,-0.14
6,CTAGCCGA,-0.0941
7,ACGGCAAA,0.45
8,CAAGCGCC,0.219
9,CAGGCGCC,0.286
10,CCACACTA,0.127
11,GACAACAA,0.0779
12,CGGCGAAA,0.354
13,CGGCTTCA,0.368
14,AAAGGCAG,0.172
15,AGCCCGCC,-0.0384
16,GGGCATCA,0.104
17,TGGCTTAA,0.193
18,GTGCATAA,0.183
19,GAGCAGAA,-0.0386
20,AGCGGCCA,-0.114
21,CCAGCGAA,-0.209
22,ACGTGCGG,0.357
23,AACGGCGC,0.477
24,GCCGCCCA,0.111
